Inconclusive results are not listed. Activity calls are given as the source filed them. Calls come from the whole dose curve; as a rule, active = well fitted curve in the direction sought with a large enough effect; inconclusive = small, poorly fitted or top-dose-only effect, or another doubt; inactive = no such curve, though single readings can be large; an effect the other way counts as inactive or inconclusive.
Legend:
[1] = qHTS assay for measurement of the activity of small molecule inhibitors on Zika virus induced Caspase-3 activity in human iPSC derived neural progenitor cells (hNPCs) (AID 1224857); note: nearly all actives have a fitted effect of over 65% in size
In short: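 Human iPSC-derived neural progenitor cells pretreated 1 hr with compounds, then infected with Zika virus (2 FFU/cell) for 6 hours at 37 C. Caspase-3/7 measured by Caspase-Glo luminescence; % inhibition calculated from induction scaled to uninfected (0%) and infected (100%) wells.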

[2] = qHTS assay for measurement of the activity of small molecule inhibitors on Zika virus induced Caspase-3 activity in human astrocytoma cells (AID 1224859)
In short: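 SNB-19 astrocytoma cells, 250/well, pretreated 1 h with compounds, then Zika virus at 2 FFU/cell for 6 h at 37 C; Caspase-Glo 3/7 luminescence after 30 min; percent inhibition normalised to uninfected and infected controls.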

[3] = qHTS assay to identify small molecule inhibitors of chordoma cells - UCH-1 (AID 1259355); note: nearly all actives have a fitted effect of over 55% in size
In short: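 Screening used approved and investigational drugs in 15-point titration against 800 seeded cells per well. A fixed combination of auranofin with camptothecin, doxorubicin, rubitecan and topotecan followed compound addition, and growth was scored by CellTiter-Glo after 48hr.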

[4] = P-glycoprotein substrates identified in KB-8-5-11 adenocarcinoma cell line, qHTS therapeutic library screen (AID 1346987); conditions: outcome: dose series up to 44.5 µM; note: series mostly up to about 44 µM; nearly all actives have a fitted effect of over 65% in size
In short: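 In this qHTS, P-gp-rich KB-8-5-11 cells received library compounds across a concentration range. Viability was quantified by luminescence after 72 h at 37 degree C.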

[5] = NS1 protein of Zika virus - qHTS assay to identify small molecule inhibitors in human HEK 293 cells (AID 1347053); note: series mostly up to about 46 µM; nearly all actives have a fitted effect of over 55% in size
In short: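 Read-out is a two-antibody TR-FRET for ZIKV NS1, normalized between uninfected cells and infected cells. Compound added 1 h before MR766 infection at MOI 0.5; human HEK 293 cells incubated 24 h, 37 C.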

[6] = qHTS of pediatric cancer cell lines to identify multiple opportunities for drug repurposing: Primary screen for TC32 cells (AID 1347089); note: nearly all actives have a fitted effect of over 60% in size
In short: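 Luminescent ATP read-out (CellTiter-Glo) of metabolically active TC32 cells after 48 h exposure. Concentration-response curves came from 11-point (MIPE, 0.78 nM–46 µM) or 8-point (NPC, 0.59 nM–46 µM) primary titrations; follow-up used 11 points.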

[7] = qHTS of pediatric cancer cell lines to identify multiple opportunities for drug repurposing: Primary screen for DAOY cells (AID 1347090); note: series mostly up to about 46 µM; nearly all actives have a fitted effect of over 55% in size
In short: (§1)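 Viability measured as metabolically active cells via CellTiter-Glo luminescence following 48 hours of compound exposure, 11-point dilutions in confirmatory testing. 500-1,000 cells/well plated 5 hours before dosing; controls were DMSO and 2.3 µM bortezomib.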

[8] = qHTS of pediatric cancer cell lines to identify multiple opportunities for drug repurposing: Primary screen for SJ-GBM2 cells (AID 1347091)
In short: as §1

[9] = qHTS of pediatric cancer cell lines to identify multiple opportunities for drug repurposing: Primary screen for A673 cells (AID 1347092); note: nearly all actives have a fitted effect of over 45% in size
In short: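 Cell viability of A673 measured by CellTiter-Glo ATP luminescence after 48 hours compound exposure. Dilution series spanned 0.78 nM to 46 µM (MIPE, 11-point) or 0.59 nM to 46 µM (NPC, 8-point); bortezomib 2.3 uM positive control.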

[10] = qHTS of pediatric cancer cell lines to identify multiple opportunities for drug repurposing: Primary screen for BT-37 cells (AID 1347094); note: series mostly up to about 57 µM
In short: (§2)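 Cells plated at 500-1,000/well in growth medium, compounds added after 5 h. MIPE tested at 11 points (from 0.78 nM), NPC at 8 points (from 0.59 nM). CellTiter-Glo luminescence after 48 h; concentration-response curves from primary screen.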

[11] = qHTS of pediatric cancer cell lines to identify multiple opportunities for drug repurposing: Primary screen for NB-EBc1 cells (AID 1347095)
In short: as §2

[12] = qHTS of pediatric cancer cell lines to identify multiple opportunities for drug repurposing: Primary screen for Saos-2 cells (AID 1347097); note: nearly all actives have a fitted effect of over 40% in size
In short: as §2

[13] = qHTS of pediatric cancer cell lines to identify multiple opportunities for drug repurposing: Primary screen for SK-N-SH cells (AID 1347098);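 note: DMSO served as neutral control and bortezomib at 2.3 µM as positive control; nearly all actives have a fitted effect of over 65% in size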
In short: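 Cells (500-1,000/well) rested 5 h, then received compounds for 48 h; metabolically active cells were measured by CellTiter-Glo luminescence. Final concentrations spanned up to 46 µM (MIPE, 11-point) or 0.59 nM-46 µM (NPC, 8-point) in primary screens, 11-point in follow-ups.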

[14] = qHTS of pediatric cancer cell lines to identify multiple opportunities for drug repurposing: Primary screen for NB1643 cells (AID 1347099); note: nearly all actives have a fitted effect of over 50% in size
In short: as §2

[15] = qHTS of pediatric cancer cell lines to identify multiple opportunities for drug repurposing: Primary screen for LAN-5 cells (AID 1347100)
In short: (§3)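 Viability after 48 h compound treatment at 37C, 500-1,000 cells/well, read as ATP luminescence with CellTiter-Glo. Primary screens used 11-point (MIPE, 0.78 nM-46 µM) or 8-point (NPC, 0.59 nM-46 µM) final concentrations; follow-up screens used 11-point dilutions.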

[16] = qHTS of pediatric cancer cell lines to identify multiple opportunities for drug repurposing: Primary screen for SK-N-MC cells (AID 1347093); note: series mostly up to about 46 µM
In short: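 Metabolically active cells were quantified by ATP-dependent luminescence (CellTiter-Glo, 15 min at room temperature) following 48 h treatment. Cells had been plated at 500-1,000 per well and settled for 5 h beforehand.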

[17] = qHTS of pediatric cancer cell lines to identify multiple opportunities for drug repurposing: Primary screen for U-2 OS cells (AID 1347096); note: nearly all actives have a fitted effect of over 50% in size
In short: as §3

[18] = qHTS assay to identify small molecule inhibitors of chordoma cells - UCH-2 (AID 1259356); note: series mostly up to about 46 µM

Measured: Potency

NS(=O)(=O)c1ccc(NC(=O)CCC(=O)O)cc1
not listed: [16] | [17] | [18]
inactive: all other assays above

CC(=O)Nc1ccc(C(=O)O)cc1
not listed: [13] | [18]
inactive: all other assays above

C=CCSCC1Nc2cc(Cl)c(S(N)(=O)=O)cc2S(=O)(=O)N1 (configuration not stated)
not listed: [13] | [18]
inactive: all other assays above

CCN(CC)C(=O)c1cccc(C)c1
not listed: [3] | [10] | [17]
inactive: all other assays above

CCc1nnc(NS(=O)(=O)c2ccc(N)cc2)s1
not listed: [3]
inactive: all other assays above

O=C(CCBr)N1CCN(C(=O)CCBr)CC1
not listed: [3] | [13]
inactive: all other assays above

CC(=O)N1C[C@H](O)C[C@H]1C(=O)O
not listed: [3] | [13] | [16]
inactive: all other assays above

Cc1c(NC(=O)c2cccnc2)c(=O)n(-c2ccccc2)n1C
not listed: [3] | [8] | [10] | [13] | [18]
inactive: all other assays above

CC(=O)OCC(COC(C)=O)OC(C)=O
not listed: [3] | [13] | [18]
inactive: all other assays above

CCOC(=O)c1cccnc1
not listed: [3] | [10]
inactive: all other assays above

CC1(C)S[C@@H]2[C@H](NC(=O)C(C(=O)O)c3ccccc3)C(=O)N2[C@H]1C(=O)O (some centres not stated)
not listed: [3] | [10]
inactive: all other assays above

Cc1c(N(C)C)c(=O)n(-c2ccccc2)n1C
not listed: [3]
inactive: all other assays above

Cc1c(Cn2ccnc2)c2ccccc2n1CCC(=O)O
not listed: [3]
inactive: all other assays above

O=C(Cn1ccnc1[N+](=O)[O-])NCc1ccccc1
not listed: [3] | [14] | [16] | [17]
inactive: all other assays above

CCCCCCCC(=O)OCC(COC(=O)CCCCCCC)OC(=O)CCCCCCC
not listed: [3] | [16]
inactive: all other assays above

CC(C(=O)O)c1ccc2c(c1)Cc1cccnc1O2 (configuration not stated)
not listed: [3] | [12]
inactive: all other assays above

NS(=O)(=O)c1cc2c(cc1C(F)(F)F)NCNS2(=O)=O
not listed: [3]
inactive: all other assays above

C/C(=C(\CCO)SS/C(CCO)=C(\C)N(C=O)Cc1cnc(C)nc1N)N(C=O)Cc1cnc(C)nc1N
not listed: [3] | [10]
inactive: all other assays above

CN1C(C)(C)CCCC1(C)C
not listed: [3] | [8] | [10] | [13] | [16] | [17]
inactive: all other assays above

Cc1cccc(C)c1NC(=O)CC12CCCN1CCC2
not listed: [3]
inactive: all other assays above

CC[N+](C)(CC)CCOC(=O)C1c2ccccc2Oc2ccccc21
not listed: [3] | [17] | [18]
inactive: all other assays above

Source: PubChem BioAssay (NCATS)
